Inconclusive results are not listed. Entries that show only a call come without a potency. Activity calls are given as the source filed them. Calls follow the shape of the dose curve; as a rule, active = well fitted inhibition curve with a large enough effect; inconclusive = small, poorly fitted or top-dose-only effect; inactive = no such curve, though single readings can be large or run the other way.

Experimental findings from PubChem BioAssay (NCATS) are described below.
Potency is read from the fitted curve at half-maximal effect.

Cytochrome P450 3A7 (Homo sapiens), sequence (P24462 whole entry, looked up): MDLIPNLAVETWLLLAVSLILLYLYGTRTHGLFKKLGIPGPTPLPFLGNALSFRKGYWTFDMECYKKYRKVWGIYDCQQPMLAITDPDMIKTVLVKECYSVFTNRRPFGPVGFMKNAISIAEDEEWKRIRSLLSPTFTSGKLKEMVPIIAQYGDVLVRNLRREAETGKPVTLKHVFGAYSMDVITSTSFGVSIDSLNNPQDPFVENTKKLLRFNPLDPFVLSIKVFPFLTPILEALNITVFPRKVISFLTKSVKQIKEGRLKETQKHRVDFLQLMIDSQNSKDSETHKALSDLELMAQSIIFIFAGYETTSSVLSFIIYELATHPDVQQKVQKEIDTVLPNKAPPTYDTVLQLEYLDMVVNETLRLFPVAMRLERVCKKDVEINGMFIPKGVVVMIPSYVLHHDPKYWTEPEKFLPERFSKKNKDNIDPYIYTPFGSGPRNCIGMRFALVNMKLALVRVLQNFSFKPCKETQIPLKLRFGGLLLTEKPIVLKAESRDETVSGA

This experiment addresses Cytochrome P450 3A7 (Homo sapiens) (UniProt P24462). The experiment can be described thus: Cytochrome P450 family 3 subfamily A member 7 (CYP3A7) small molecule antagonists: luciferase biochemical qHTS assay (AID 1963596). Also: nearly all actives have a fitted effect of over 40% in size. Particulars: P450-Glo CYP3A7 enzyme luminescence, 1 h; series mostly up to 57.4 µM. The method, boiled down: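 Luminescence from luciferin released by CYP3A7 from a proluciferin substrate, read 20 min after detection reagent. Compound and enzyme-substrate mix sat 10 min before NADPH regeneration solution; reaction ran 1 h at room temperature.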
(Quantitative high-throughput screening tests each substance at several concentrations.)
Take `COc1ccc(C(=O)NC(c2ccccc2Cl)c2cc(Cl)c3cccnc3c2O)cc1` (stereo not drawn): the Potency result was “inactive”.
To `CC1(C)OC[C@H](NC(=O)Nc2ccc(Br)cc2Br)[C@H](c2ccccc2)O1` belongs “inactive”.
`O=[N+]([O-])c1ccc(Oc2ccc(N=C=S)cc2)cc1`: the Potency is 2.39 µM (active).
As for `O=C(O)CN(CC(=O)O)Cc1cc2c(-c3ccccc3C(=O)O)c3cc(CN(CC(=O)O)CC(=O)O)c(=O)cc-3oc2cc1O`, the entry is “inactive”.
To `N[C@H](CO)C(=O)O` belongs “inactive”; to `CC(C)[C@H]1CC[C@H](C)C[C@H]1O`, “inactive”; to `CC1(C)[C@H]2C[C@H](C/C=C\CCCC(=O)O)[C@@H](NC(=O)c3csc4ccc(O)cc34)[C@@H]1C2`, “inactive”.
In the case of `Cc1ccccc1NC(=O)Nc1ccc(CN2C(=O)N([C@@H](CC(C)C)C(=O)N[C@@H](CC(=O)O)c3ccccc3)C(=O)C2(C)C)cc1`, the Potency result is “inactive”.
To `CCOC(=O)c1ccc(Nc2nc3nonc3nc2Nc2cccc(C)c2C)cc1` belongs “inactive”.
As for `COc1cc(C(=O)NC(c2ccccc2Cl)c2cc(Cl)c3cccnc3c2O)cc(OC)c1OC` (stereo not drawn), the Potency entry was “inactive”.
As for `NC(=O)C[C@H](N)C(=O)O`, the Potency entry is “inactive”.
As to `Nc1nc(N)c2nc(CNc3ccc(C(=O)N[C@@H](CCC(=O)O)C(=O)O)cc3)cnc2n1`, the Potency entry was “inactive”.
In the case of `O=C1CCC(=O)N1CO`, the Potency result is “inactive”.
As for `COc1cc2nc(=NC(=O)c3cccnc3)n3c(c2cc1OC)NCC3`, the entry is “inactive”; as for `O=C(Nc1ccc(Cl)c(Cl)c1)C1CC1`, “inactive”.
For the compound `CCCc1ccc(C(=O)O)cc1`, the Potency entry was “inactive”.
As to `O=C(O)[C@@H]1CCCN1`, the Potency entry is “inactive”.
For the compound `CCc1cnc(N2CCC(c3nc(COc4ccc(-n5cnnn5)cc4)cs3)CC2)nc1`, the Potency result is “inactive”.
On to `Cc1c(C)c2c(c(C)c1O)CC[C@@](C)(CCC[C@H](C)CCC[C@H](C)CCCC(C)C)O2`, for which the Potency entry was “inactive”.
To `CCOc1ccc(NC(=O)Cn2cc(C(=O)c3cccs3)c3ccccc32)cc1` belongs “inactive”.
With `CCN(CCCO)CCCOc1ccc2c(Nc3cc(CC(=O)Nc4cccc(F)c4)[nH]n3)ncnc2c1`, the Potency is 14.1 µM (active).
On to `COc1ccc(-c2nc3n(n2)C(c2ccc(OC)c(OC)c2)C(C(=O)Nc2cccnc2)=C(C)N3)cc1` (stereo not drawn), for which the Potency entry was “inactive”.
Take `CCC(CC)Nc1nc(C)c(-c2ccc(OC(F)(F)F)cc2OC)nc1OC`: the Potency entry is “inactive”.
